Methyltransferases = Primary Screen for Target Class Profiling of Small Molecule Inhibitors of Methyltransferases; purified enzyme, MTase-Glo SAH luminescence; hits give low values; calls only at 40 µM; 3.9% of 25,000 active; AID 1745853, 2022; call rule not given here
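Each enzyme was reacted with SAM and its substrate, with compounds tested once at 40 uM; SAH formed was read by MTase-Glo luminescence.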
Calls only; - = inactive; + = active, no number; ! = not confirmed by another sample. The entries come from a sample that favours hits as a whole.

SMILES	Methyltransferases
CCc1ccc(S(=O)(=O)c2nnn3c2nc(NCC2CCCO2)c2cc(Cl)ccc23)cc1 (stereo unspecified)	-
Oc1ccc(/C=C/c2cc(O)cc(O)c2)cc1	-
CCCn1c(=O)c2cc(Cl)ccc2n2c(SCC(=O)NCc3ccc(C)cc3)nnc12	-
c1ccc(C2(c3ccccc3)CCCN(Cc3cscn3)C2)cc1	-
c1ccc2c(Nc3nnc(-c4ccncc4)s3)cccc2c1	-
CC(C)CNC(=O)c1ccc2c(=O)n(CC(C)C)c3nn(Cc4ccccc4F)c(=O)n3c2c1	-
CC(C)n1c(=O)c2ccc(C(=O)NC3CCCC3)cc2n2c(=O)n(CC(=O)c3ccccc3)nc12	-
NC[C@H]1O[C@@H](n2cnc3c(N)ncnc32)[C@H](O)[C@@H]1O	+
Cc1ccc(N2C(=O)c3cc4sccc4n3CC2(C)C(=O)NC2CCCC2)cc1C (stereo unspecified)	-
C=CC(=O)Nc1cccc(Nc2nc(Nc3ccc(Oc4ccnc(C(=O)NC)c4)cc3)ncc2F)c1	+
COc1ccc(-c2cc3n(n2)CC(C)(C(=O)NCc2ccccc2)N(c2ccc(C)c(Cl)c2)C3=O)cc1 (stereo unspecified)	-
CC(C)c1c2cc(-c3ccnc(NC4CCC(NC5CCOCC5)CC4)n3)ccc2nn1C (stereo unspecified)	+
Cc1ccc(N2C(=O)c3cc4sccc4n3CC2(C)C(=O)NC2CCCC(C)C2C)c(C)c1 (stereo unspecified)	-
COc1ccc2cc3n(c2c1)CC(C)(C(=O)NCC1CCCO1)N(Cc1ccccc1Cl)C3=O (stereo unspecified)	-
Cc1cccc(Cn2nc(C3CCCNC3)n(-c3ccccc3)c2=O)c1 (stereo unspecified)	-
COc1ccc(CNC(=O)C2(C)Cn3cnc(C(=O)NCCc4ccco4)c3C(=O)N2C2CC2)cc1 (stereo unspecified)	-
CCN1CC(C(=O)N(C)Cc2ccc(Oc3ccccc3)cc2)CCC1=O (stereo unspecified)	-
CC(CCc1ccccc1)NC(=O)c1cc2n(n1)CC(C)(C(=O)NC1CCCCC1)N(C)C2=O (stereo unspecified)	-
CCCn1c(=O)c2ccc(Cl)cc2n2c(=O)n(CC(=O)Nc3ccc(C)cc3Cl)nc12	-
COc1cccc(N2C(=O)NC(=NC3CCCCC3)C23CCN(CC2CC2)C3)c1 (stereo unspecified)	-
Cc1nc(N=Nc2cc(S(=O)(=O)O)c3cc([N+](=O)[O-])cc(S(=O)(=O)O)c3c2)c(COP(=O)(O)O)c(C=O)c1O	+
CN1CCOc2c(C(=O)NCc3cnn(C)c3)cc(-c3ccc([S+](C)(=O)[O-])cc3)cc21	-
O=C(NCCc1ccccc1)Nc1cccn2ncnc12	-
CN1CCN(C2CCC(n3cc(-c4ccc(Oc5ccccc5)cc4)c4c(N)ncnc43)CC2)CC1 (stereo unspecified)	+
O=C(c1ccncc1)N1CCCC(CN2CCCC2)CC1 (stereo unspecified)	-
SMILES	Methyltransferases
COC(C)(C)CCn1nc(Nc2c(C)cccc2C)c2cnc(Nc3ccc(OCCN4CCCC4)c(F)c3)nc21	+
CC1(C)CCC2=C(O1)c1ccccc1C(=O)C2=O	+
CCCn1c(=O)c2ccccc2n2c(SCC(=O)Nc3ccccc3C)nnc12	-
Cc1ccc(N2C(=O)c3cc(-c4ccco4)nn3CC2(C)C(=O)NC2CCCCC2)c(C)c1 (stereo unspecified)	-
CC(C)CCn1c(=O)c2ccc(C(=O)NC3CCCCC3)cc2n2c(=O)n(CC(=O)c3ccccc3)nc12	-
CCCn1c(=O)c2ccc(Cl)cc2n2c(=O)n(CC(=O)c3ccc(OCC)cc3)nc12	-
CC1(C(=O)NC2CCCC2)Cn2c(cc3ccccc32)C(=O)N1Cc1cccc(F)c1 (stereo unspecified)	-
C=C1CC[C@@H]2[C@](C)(CO)[C@H](O[C@@H]3O[C@H](CO)[C@@H](O)[C@H](O)[C@H]3O)CC[C@@]2(C)[C@@H]1C/C=C1/C(=O)OC[C@H]1O	-
Cn1nc(C2CCCNC2)c2c(C(=O)NC3CC3)cc(C3CC3)nc21 (stereo unspecified)	-
CC(C)=CCC[C@](C)(O[C@@H]1O[C@H](CO)[C@@H](O)[C@H](O)[C@H]1O)[C@H]1CC[C@]2(C)[C@@H]1[C@H](O)CC1[C@@]3(C)CC[C@H](O)C(C)(C)C3[C@@H](O[C@@H]3O[C@H](CO)[C@@H](O)[C@H](O)[C@H]3O[C@@H]3O[C@@H](C)[C@H](O)[C@@H](O)[C@H]3O)C[C@]12C (stereo partly specified)	-
COC(=O)C1=C(C)NC(C)=C(C(=O)OC)C1c1cccc(NC(=O)NCCCN2CCC(c3cccc(OC)c3)CC2)c1	+!
Cc1ccc(C(=O)O)c2c1N[C@H](c1cccc(Cl)c1)C1CC=CC21 (stereo partly specified)	+
O=c1cc(O)cc(/C=C/c2ccc(O)c(O)c2)o1	+
Cc1ccc(CN2C(=O)c3cc4ccccc4n3CC2(C)C(=O)NCCC(C)C)o1 (stereo unspecified)	-
COC(=O)c1ncn2c1C(=O)N(c1cc(C)cc(C)c1)C(C)(C(=O)NC1CCCC1)C2 (stereo unspecified)	-
O=C(CCCc1nnc2n3nc(-c4ccccc4)nc3c3ccccc3n12)NCCc1ccc(Cl)cc1	-
CN(C)C(=O)Nc1cccc(-c2ccc(N(C)C)cc2)c1	-
CC(N)(C(=O)O)c1ccc(C(=O)O)cc1 (stereo unspecified)	-
O=C(Nc1ccccc1C(F)(F)F)N1CCn2cccc2C1Cc1ccccc1 (stereo unspecified)	-
CCc1ccc(N2C(=O)c3cc(C(C)(C)C)nn3CC2(C)C(=O)NC2CCCCC2)cc1 (stereo unspecified)	-
CC1(C(=O)NC2CCCCC2)Cn2c(ccc2-c2ccccc2)C(=O)N1Cc1ccccc1Cl (stereo unspecified)	-
CCCn1c(=O)c2ccc(C(=O)NC3CCCC3)cc2n2c(=O)n(CC(=O)NC(C)(C)C)nc12	-
CC1(C(=O)NC2CCCCC2)Cn2c(cc3sccc32)C(=O)N1C1CCCC1 (stereo unspecified)	-
CN(C)C/C=C(/c1ccc(Br)cc1)c1cccnc1	+
CSc1cccc(N2C(=O)c3cc(-c4cccs4)nn3CC2(C)C(=O)NC2CCCCCC2)c1 (stereo unspecified)	-
SMILES	Methyltransferases
O=C1Nc2ccc(Cl)cc2[C@@](C#CC2CC2)(C(F)(F)F)O1	+!
Cc1cc2c(cc1C1(c3ccc(C(=O)O)cn3)CC1)C(C)(C)CCC2(C)C	-
Cc1ccc2nc(CO[C@H]3CN(C4CCN(C)CC4)C[C@H]3F)[nH]c2c1	-
COc1ccccc1CNC(=O)C1(C)Cn2c(cc3ccccc32)C(=O)N1Cc1ccc(F)cc1 (stereo unspecified)	-
CCN1C(=O)c2cc(C(=O)NCCc3ccc(SC)cc3)nn2CC1(C)C(=O)NC1CCCC1 (stereo unspecified)	-
CCCn1c(=O)c2ccc(C(=O)NC(C)C)cc2n2c(=O)n(Cc3c(F)cccc3Cl)nc12	-
OC1(c2ccc3c(c2)c2c4n3CCN(Cc3ccccc3)C4CCC2)CCCC1 (stereo unspecified)	-
O=C(c1ccc(Cl)c([N+](=O)[O-])c1)N1CCN(c2ccccc2F)CC1	-
Cc1ccccc1CN1C(=O)c2cc3sccc3n2CC1(C)C(=O)NC1CCCC1 (stereo unspecified)	-
